# In PubChem BioAssay (EPA / NIEHS):
# “And” between values parts separate entries of the source, which are not always exact repeats. Equal entries are not always repeated. Inconclusive results are not listed. The source made the active and inactive calls. The calls were made as follows, unless noted: active = hit-call score of the fitted dose curve at least 0.9, where 1 is the maximum; inconclusive = response in the unintended direction; inactive = score below 0.9.
# Legend:
# [1] = target: sheep Cyclooxygenase-1 (Cox1), PTGS1 (gene 443551) (UniProt P05979); experiment: NVS_ENZ_oCOX1: NovaScreen (NVS) Enzymatic Assay for sheep Cyclooxygenase-1 (Cox1) (AID 2283239);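 also: actives reduce cyclooxygenase activity so potencies are for inhibitors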
# Method in brief: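 COX1 from ovine seminal vesicles, activity read colorimetrically about 0.66 h after dosing. Primary screen in duplicate at 25 uM; actives retested in concentration series; loss of signal fitted versus DMSO.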
# [2] = target: human Dopamine Transporter (DAT), SLC6A3 (gene 6531) (UniProt Q01959); experiment: NVS_TR_hDAT: NovaScreen (NVS) Transporter Assay for human Dopamine Transporter (DAT) (AID 2283374);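 also: activity means loss of bound radioligand signal relative to DMSO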
# Method in brief: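 Cell-free radioligand binding to extracted human DAT protein, read 1 h after dosing by filter-based scintillation counting. Loss of specific binding scored against DMSO baseline; primary screen in duplicate at 25 uM, actives then run in concentration series.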
# [3] = CEETOX_H295R_11DCORT: CeeTox H295R High-throughput Steroidogenesis Assay for 11-Deoxycortisol (11DCORT) (AID 2283432; active = hit-call score of the fitted dose curve at least 0.9, where 1 is the maximum; inactive = score below 0.9); conditions: actives raise or lower the signal
# Method in brief: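 Human adrenal H295R cells were prestimulated with 10 uM forskolin for 48 h, then exposed to test chemical (0.1% DMSO final) for 48 h. Medium 11-deoxycortisol was quantified by MTBE extraction and HPLC-MS/MS; bidirectional fitting relative to DMSO.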
# [4] = CEETOX_H295R_OHPREG: CeeTox H295R High-throughput Steroidogenesis Assay for OH-Pregnenolone (OHPREG) (AID 2283434; active = hit-call score of the fitted dose curve at least 0.9, where 1 is the maximum; inactive = score below 0.9); conditions: actives raise or lower the signal
# Method in brief: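 Human adrenal H295R cells were prestimulated 48 h with 10 uM forskolin, then exposed 48 h to chemical in 0.1% DMSO. Medium 17alpha-hydroxypregnenolone was quantified by HPLC-MS/MS after MTBE extraction; bidirectional fitting versus DMSO baseline.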
# [5] = CEETOX_H295R_OHPROG: CeeTox H295R High-throughput Steroidogenesis Assay for OH-Progesterone (OHPROG) (AID 2283435; active = hit-call score of the fitted dose curve at least 0.9, where 1 is the maximum; inactive = score below 0.9); conditions: actives raise or lower the signal
# Method in brief: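 H295R human adrenal cells were prestimulated 48 h with 10 uM forskolin, then exposed 48 h to test chemical (0.1% DMSO final). 17alpha-hydroxyprogesterone in medium was measured by HPLC-MS/MS after MTBE extraction; bidirectional fitting vs DMSO.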
# [6] = CEETOX_H295R_CORTIC: CeeTox H295R High-throughput Steroidogenesis Assay for Corticosterone (CORTIC) (AID 2283437; active = hit-call score of the fitted dose curve at least 0.9, where 1 is the maximum; inactive = score below 0.9;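 also: corticosterone secreted into medium quantified by mass spectrometry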); conditions: actives raise or lower the signal
# Method in brief: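 H295R cells were prestimulated 48 h with 10 uM forskolin, then exposed 48 h to test chemical in 0.1% DMSO. Medium corticosterone was MTBE-extracted and quantified by HPLC-MS/MS; bidirectional fit versus DMSO baseline.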
# [7] = CEETOX_H295R_MTT_cell_viability: Viability Assessment in the CeeTox HT-H295R MTT Assay (AID 2283718; active = hit-call score of the fitted dose curve at least 0.9, where 1 is the maximum; inactive = score below 0.9;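 as to AC50: curve fitted both ways so AC50 may mark viability loss or gain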)
# Method in brief: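 H295R cells prestimulated 48 h with 10 uM forskolin, then exposed 48 h to test chemical (0.1% DMSO final). Viability by MTT (0.5 mg/ml, 4 h, 37 C), absorbance 570/650 nm; percent change versus DMSO, bidirectional fit.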
# [8] = CCTE_Padilla_ZF_Score.General: CCTE's 144 Hour Post-fertilization zebrafish Assay Score for General Malformation, Padilla Lab (AID 2284411; active = hit-call score of the fitted dose curve at least 0.9, where 1 is the maximum; inactive = score below 0.9)
# Method in brief: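 Wild-type zebrafish embryos were plated singly at 6-8 hpf in 10% Hanks' and exposed in sealed wells at 26C until rinsed on 5 dpf. At 6 dpf two blinded assessors scored mortality, hatching and malformations by stereomicroscopy; gain-of-signal versus DMSO.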
# [9] = target: human Ephrin type-A Receptor 1 (EphA1), EPHA1 (gene 2041) (UniProt P21709); experiment: NVS_ENZ_hEphA1: NovaScreen (NVS) Enzymatic Assay for human Ephrin type-A Receptor 1 (EphA1) (AID 2283158);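 also: activity is signal loss versus DMSO meaning EphA1 kinase inhibition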
# Method in brief: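 Cell-free kinase activity with recombinant protein, 1 hour after dosing; product separated by electrophoretic mobility shift, fluorescence read. Primary screen at 25 uM in duplicate; hits run as concentration-response up to 50 uM, relative to DMSO.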
# [10] = target: human Retinoic Acid Receptor beta (RARb), RARB (gene 5915) (UniProt P10826); experiment: ATG_RARb_TRANS: Attagene TRANS-FACTORIAL HepG2 Assay for human Retinoic Acid Receptor beta (AID 2283004)
# Method in brief: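 HepG2 cells were transiently transfected with GAL4-UAS reporter units that report activity of exogenous chimeric NR-Gal4 proteins, then exposed to compound for 24 h. Reporter mRNA was quantified by RT-PCR with capillary electrophoresis fluorescence, as gain of signal over DMSO.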
# [11] = test system: Thyroperoxidase (TPO), gene 54314; experiment: CCTE_Simmons_AUR_rTPO: CCTE's Amplex UltraRed Assay for Thyroperoxidase (TPO) Inhibition, Simmons Lab (AID 2283662);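 also: potency for loss of signal meaning inhibition of peroxidase activity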
# Method in brief: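 Rat thyroid microsomes (5 ug protein) were incubated with test compound (8 concentrations, 5 nM–87.5 uM final, 0.5% DMSO), 25 uM Amplex UltraRed and 300 uM H2O2 in 200 mM phosphate buffer for 30 min at 37C in the dark; fluorescence read at 544/590 nm.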
# [12] = CCTE_Simmons_CellTiterGLO_HEK293T: Viability Assessment in CCTE's Assays for Thyroperoxidase (TPO) Inhibition, Simmons Lab (AID 2283665)
# Method in brief: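 HEK293T cells in DMEM with 1% FBS were dosed with 8 concentrations (5 nM–87.5 uM final, 0.5% DMSO) for 24 hr at 37C; ATP content was read by CellTiter-Glo luminescence, loss-of-signal versus DMSO, three biological replicates.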
# [13] = target: Luciferin 4-monooxygenase (Photinus pyralis) (UniProt P08659); experiment: CCTE_Simmons_QuantiLum_inhib_2: CCTE's Firefly Luciferase Inhibition Assay, Simmons Lab (AID 2283767)
# Method in brief: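 Recombinant firefly luciferase (5 ng/well, 200 mM potassium phosphate with 1 mg/ml BSA) was exposed to 8 concentrations from 5 nM to 87.5 uM (final, 0.5% DMSO) for 30 min at 37C in the dark. Loss of luminescence versus DMSO was read after injecting D-luciferin/ATP-analogue reagent.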
# [14] = target: Protein deacetylase HDAC6 (Homo sapiens) (UniProt Q9UBN7); experiment: NVS_ENZ_hHDAC6: NovaScreen (NVS) Enzymatic Assay for human Histone Deacetylase 6 (HDAC6) (AID 2283164)
# Method in brief: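 Recombinant human HDAC6 with fluorescent substrate, 1 h; product separated from substrate by electrophoretic mobility shift. Primary screen in duplicate at 25 uM; actives retested singly in concentration-response up to 50 uM, fitted relative to DMSO.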
# [15] = target: rat Monoamine Oxidase, MAO-B, Peripheral (MAOBP), Maob (gene 25750) (UniProt P19643); experiment: NVS_ENZ_rMAOBP: NovaScreen (NVS) Enzymatic Assay for rat Monoamine Oxidase, MAO-B, Peripheral (MAOBP) (AID 2283242)
# [16] = target: rat CYP2C12, Cyp2c12 (gene 25011) (UniProt P11510); experiment: NVS_ADME_rCYP2C12: NovaScreen (NVS) CYP450-related Enzyme Activity (ADME) Assay for rat CYP2C12 (AID 2283119)
# Method in brief: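 Cell-free recombinant rat CYP2C12 activity read by fluorescence 0.5 h after dosing; loss of signal versus acetonitrile control. Primary screen in duplicate at 10 uM; actives then run in concentration-response format.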
# [17] = target: human Tyrosine Protein Kinase Receptor Tie-2 (Tie2), TEK (gene 7010) (UniProt Q02763); experiment: NVS_ENZ_hTie2: NovaScreen (NVS) Enzymatic Assay for human Tyrosine Protein Kinase Receptor Tie-2 (Tie2) (AID 2283225)
# Method in brief: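 Recombinant human Tie2 kinase activity was read cell-free by fluorescence with electrophoretic mobility shift, 1 hour after dosing. The screen used 25 uM in duplicate, then concentration-response up to 50 uM. Signal loss was scored against DMSO.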
# [18] = target: bovine Gamma-Aminobutyric Acid Type A Receptor BDZ, alpha 1 site (GABARa1), GABRA1 (gene 780973) (UniProt P08219); experiment: NVS_LGIC_bGABARa1: NovaScreen (NVS) Ligand-Gated Ion Channel Assay for bovine Gamma-Aminobutyric Acid Type A Receptor BDZ, alpha 1 site (GABARa1) (AID 2283321)
# Method in brief: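 Radioligand competition binding on bovine cortical membranes, 0.75 h, filter-based scintillation counting. Primary single concentration 25 uM in duplicate; actives rerun in concentration-response to 50 uM max. Loss of signal fitted versus DMSO.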
# [19] = target: Norway rat Vesicular Monoamine Transporter (VMAT2), neurotransmitter transporter, Slc18a2 (gene 25549) (UniProt Q01827); experiment: NVS_TR_rVMAT2: NovaScreen (NVS) Transporter Assay for Norway rat Vesicular Monoamine Transporter (VMAT2), neurotransmitter transporter (AID 2283376);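 also: actives lower the bound radioligand signal below the DMSO level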
# Method in brief: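 Rat forebrain tissue preparation used in a cell-free radioligand binding format; displacement read by filter-based scintillation counting 1 hour after dosing. Primary screen in duplicate at 25 uM, actives then run in concentration series; loss of signal versus DMSO baseline.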
# [20] = target: Bile acid receptor (Homo sapiens) (UniProt Q96RI1); experiment: NVS_NR_hFXR_Agonist: NovaScreen (NVS) Nuclear Receptor Binding Assay for human Farnesoid X Receptor Agonism (FXR) (AID 2283347)
# Method in brief: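 Cell-free TR-FRET binding assay with extracted human FXR protein, agonist format, read 1 h after dosing. Primary screen at 25 uM single concentration in duplicate, actives retested in concentration series; gain of signal versus DMSO.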
# Sequence of rat Monoamine Oxidase, MAO-B, Peripheral (MAOBP), Maob (gene 25750) (P19643 whole entry, looked up): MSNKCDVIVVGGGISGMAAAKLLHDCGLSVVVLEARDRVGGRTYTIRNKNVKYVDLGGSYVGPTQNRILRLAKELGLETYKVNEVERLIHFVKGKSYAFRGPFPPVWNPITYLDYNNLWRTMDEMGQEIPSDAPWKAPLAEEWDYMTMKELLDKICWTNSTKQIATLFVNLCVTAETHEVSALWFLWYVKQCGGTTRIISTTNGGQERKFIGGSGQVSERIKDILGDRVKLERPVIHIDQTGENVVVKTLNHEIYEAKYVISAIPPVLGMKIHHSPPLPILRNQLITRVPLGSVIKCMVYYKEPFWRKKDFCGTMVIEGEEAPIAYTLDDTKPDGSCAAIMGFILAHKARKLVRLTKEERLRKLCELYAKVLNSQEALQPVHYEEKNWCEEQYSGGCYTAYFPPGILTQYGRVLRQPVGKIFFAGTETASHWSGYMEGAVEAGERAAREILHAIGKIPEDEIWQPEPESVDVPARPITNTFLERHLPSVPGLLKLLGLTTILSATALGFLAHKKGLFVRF
# Sequence of human Retinoic Acid Receptor beta (RARb), RARB (gene 5915) (P10826 whole entry, looked up, the tested form may be a part): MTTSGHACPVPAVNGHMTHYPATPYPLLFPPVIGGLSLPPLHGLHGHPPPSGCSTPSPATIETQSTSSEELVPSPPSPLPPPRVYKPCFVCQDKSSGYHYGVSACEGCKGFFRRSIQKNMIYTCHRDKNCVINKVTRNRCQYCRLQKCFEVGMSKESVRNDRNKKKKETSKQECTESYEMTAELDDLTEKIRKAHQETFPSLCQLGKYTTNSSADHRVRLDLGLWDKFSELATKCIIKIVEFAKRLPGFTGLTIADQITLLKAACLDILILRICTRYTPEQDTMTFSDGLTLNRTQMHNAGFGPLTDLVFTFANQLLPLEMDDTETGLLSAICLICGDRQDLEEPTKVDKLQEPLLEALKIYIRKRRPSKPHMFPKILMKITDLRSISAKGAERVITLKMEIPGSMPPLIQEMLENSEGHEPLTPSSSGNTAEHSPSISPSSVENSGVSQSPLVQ
# Sequence of bovine Gamma-Aminobutyric Acid Type A Receptor BDZ, alpha 1 site (GABARa1), GABRA1 (gene 780973) (P08219 whole entry, looked up): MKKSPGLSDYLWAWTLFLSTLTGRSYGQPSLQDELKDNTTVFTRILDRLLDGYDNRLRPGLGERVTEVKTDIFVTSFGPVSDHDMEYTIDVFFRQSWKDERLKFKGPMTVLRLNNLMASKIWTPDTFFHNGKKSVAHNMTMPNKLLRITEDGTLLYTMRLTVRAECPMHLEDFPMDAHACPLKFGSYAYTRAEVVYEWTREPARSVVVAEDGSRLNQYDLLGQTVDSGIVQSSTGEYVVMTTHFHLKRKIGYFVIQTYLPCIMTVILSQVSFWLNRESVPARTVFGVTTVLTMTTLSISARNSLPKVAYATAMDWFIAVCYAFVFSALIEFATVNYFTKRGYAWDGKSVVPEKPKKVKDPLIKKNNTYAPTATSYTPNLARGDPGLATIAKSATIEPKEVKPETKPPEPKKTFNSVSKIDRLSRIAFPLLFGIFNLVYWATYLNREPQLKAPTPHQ
# Sequence of Bile acid receptor (Homo sapiens) (Q96RI1 whole entry, looked up): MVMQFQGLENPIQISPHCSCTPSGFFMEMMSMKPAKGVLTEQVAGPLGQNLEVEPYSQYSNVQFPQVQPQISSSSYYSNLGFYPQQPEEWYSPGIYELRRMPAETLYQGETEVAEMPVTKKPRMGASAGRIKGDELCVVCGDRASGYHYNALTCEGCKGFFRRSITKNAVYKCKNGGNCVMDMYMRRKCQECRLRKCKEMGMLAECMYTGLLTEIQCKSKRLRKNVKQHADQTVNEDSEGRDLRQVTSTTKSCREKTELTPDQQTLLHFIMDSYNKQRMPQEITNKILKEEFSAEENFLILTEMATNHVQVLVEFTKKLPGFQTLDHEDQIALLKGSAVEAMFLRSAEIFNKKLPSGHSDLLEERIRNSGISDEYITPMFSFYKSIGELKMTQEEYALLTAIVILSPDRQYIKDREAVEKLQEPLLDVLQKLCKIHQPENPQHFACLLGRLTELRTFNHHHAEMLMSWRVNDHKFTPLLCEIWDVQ
# Sequence of Luciferin 4-monooxygenase (Photinus pyralis) (P08659 whole entry, looked up): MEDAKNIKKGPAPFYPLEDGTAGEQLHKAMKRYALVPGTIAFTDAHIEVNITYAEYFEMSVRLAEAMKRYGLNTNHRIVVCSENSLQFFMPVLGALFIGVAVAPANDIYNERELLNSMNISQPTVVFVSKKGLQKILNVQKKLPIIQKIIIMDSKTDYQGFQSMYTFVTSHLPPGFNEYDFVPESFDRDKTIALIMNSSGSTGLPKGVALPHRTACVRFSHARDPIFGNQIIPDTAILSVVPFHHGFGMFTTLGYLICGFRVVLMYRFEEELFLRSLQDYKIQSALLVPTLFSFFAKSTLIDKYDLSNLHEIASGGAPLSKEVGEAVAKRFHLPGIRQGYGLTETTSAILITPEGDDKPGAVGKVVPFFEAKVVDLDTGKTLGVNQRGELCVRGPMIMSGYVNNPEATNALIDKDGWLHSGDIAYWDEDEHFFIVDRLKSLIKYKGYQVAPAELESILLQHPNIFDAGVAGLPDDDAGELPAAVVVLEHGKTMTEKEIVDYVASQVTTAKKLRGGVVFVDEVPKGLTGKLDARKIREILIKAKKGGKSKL
# Sequence of human Ephrin type-A Receptor 1 (EphA1), EPHA1 (gene 2041) (P21709 whole entry, looked up): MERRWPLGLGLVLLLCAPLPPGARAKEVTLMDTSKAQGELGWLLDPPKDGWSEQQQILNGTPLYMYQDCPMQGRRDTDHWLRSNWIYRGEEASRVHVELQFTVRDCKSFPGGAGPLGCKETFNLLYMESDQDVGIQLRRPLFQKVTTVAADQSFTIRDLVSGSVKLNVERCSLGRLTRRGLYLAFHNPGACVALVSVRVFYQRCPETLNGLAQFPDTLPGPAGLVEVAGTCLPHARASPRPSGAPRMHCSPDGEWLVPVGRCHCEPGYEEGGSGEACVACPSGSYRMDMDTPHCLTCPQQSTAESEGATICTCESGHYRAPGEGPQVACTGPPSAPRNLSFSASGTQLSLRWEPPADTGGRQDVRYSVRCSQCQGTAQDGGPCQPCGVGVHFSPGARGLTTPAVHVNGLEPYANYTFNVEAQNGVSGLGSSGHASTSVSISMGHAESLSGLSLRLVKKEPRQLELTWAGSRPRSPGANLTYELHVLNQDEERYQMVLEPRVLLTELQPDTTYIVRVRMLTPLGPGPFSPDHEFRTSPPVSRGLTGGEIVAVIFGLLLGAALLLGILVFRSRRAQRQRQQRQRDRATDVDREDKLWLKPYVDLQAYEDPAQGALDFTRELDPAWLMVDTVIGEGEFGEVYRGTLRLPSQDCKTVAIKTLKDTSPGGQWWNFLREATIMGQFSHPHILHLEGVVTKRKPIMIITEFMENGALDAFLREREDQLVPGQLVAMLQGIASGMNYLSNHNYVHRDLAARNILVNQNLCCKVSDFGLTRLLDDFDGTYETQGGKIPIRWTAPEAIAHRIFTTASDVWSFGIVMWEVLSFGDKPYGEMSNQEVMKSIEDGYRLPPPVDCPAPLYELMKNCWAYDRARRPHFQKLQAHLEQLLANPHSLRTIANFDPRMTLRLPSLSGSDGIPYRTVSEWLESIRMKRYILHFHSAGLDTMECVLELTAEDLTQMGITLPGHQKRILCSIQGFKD
# Sequence of Norway rat Vesicular Monoamine Transporter (VMAT2), neurotransmitter transporter, Slc18a2 (gene 25549) (Q01827 whole entry, looked up): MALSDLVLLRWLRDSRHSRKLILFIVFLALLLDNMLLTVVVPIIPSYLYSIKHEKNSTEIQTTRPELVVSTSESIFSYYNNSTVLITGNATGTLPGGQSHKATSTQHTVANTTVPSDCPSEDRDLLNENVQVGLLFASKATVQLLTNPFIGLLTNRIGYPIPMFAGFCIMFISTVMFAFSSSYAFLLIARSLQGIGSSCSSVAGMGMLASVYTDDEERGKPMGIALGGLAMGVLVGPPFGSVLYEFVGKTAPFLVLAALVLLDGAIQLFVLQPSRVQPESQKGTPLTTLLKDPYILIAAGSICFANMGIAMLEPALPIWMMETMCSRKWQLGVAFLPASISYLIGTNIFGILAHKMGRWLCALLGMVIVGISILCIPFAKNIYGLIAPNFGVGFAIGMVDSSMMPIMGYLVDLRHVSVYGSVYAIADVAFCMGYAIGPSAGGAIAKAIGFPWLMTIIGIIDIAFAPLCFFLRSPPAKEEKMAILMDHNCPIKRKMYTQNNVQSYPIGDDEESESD
# Sequence of rat CYP2C12, Cyp2c12 (gene 25011) (P11510 whole entry, looked up): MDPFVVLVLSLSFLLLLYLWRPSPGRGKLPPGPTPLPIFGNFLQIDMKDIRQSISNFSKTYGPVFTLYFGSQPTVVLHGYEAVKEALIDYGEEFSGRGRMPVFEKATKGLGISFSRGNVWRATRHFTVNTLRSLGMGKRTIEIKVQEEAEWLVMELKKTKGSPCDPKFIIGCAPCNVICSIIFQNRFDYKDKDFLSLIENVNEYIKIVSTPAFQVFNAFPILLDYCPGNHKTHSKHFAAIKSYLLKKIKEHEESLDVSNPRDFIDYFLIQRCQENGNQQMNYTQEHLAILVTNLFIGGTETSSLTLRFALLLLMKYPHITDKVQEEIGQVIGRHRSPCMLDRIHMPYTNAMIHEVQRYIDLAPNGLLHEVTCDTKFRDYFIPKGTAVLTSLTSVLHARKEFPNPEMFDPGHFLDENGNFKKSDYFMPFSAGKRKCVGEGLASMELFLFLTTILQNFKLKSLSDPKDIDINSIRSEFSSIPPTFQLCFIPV
smiles,measurement,setting,value
c1ccc(Nc2ccc3ccccc3c2)cc1,outcome,[1],inactive
same,AC50,[2],13 µM (active)
same,outcome,[3],inactive
same,outcome,[4],inactive
same,AC50,[5],5.24 µM (active)
same,outcome,[6],inactive
same,outcome,[7],inactive
same,outcome,[8],inactive
O=[N+]([O-])C=Cc1ccccc1,outcome,[9],inactive
same,AC50,[2],25 µM (active)
same,AC50,[8],2.31 µM (active)
CCOC(=O)COc1ccc(Cl)cc1Cl,outcome,[10],inactive
CC(C)c1ccc(O)cc1,AC50,[11],2.24 µM (active)
same,outcome,[12],inactive
same,outcome,[13],inactive
O=C(O)CCl,AC50,[11],18.1 µM (active)
same,outcome,[12],inactive
same,outcome,[13],inactive
Nc1ccccc1,AC50,[11],0.759 µM (active)
same,outcome,[12],inactive
same,outcome,[13],inactive
C=CC(=O)OCCO,outcome,[3],inactive
same,outcome,[4],inactive
same,outcome,[5],inactive
same,outcome,[6],inactive
same,AC50,[7],26.7 µM (active)
CC(C)(C)C(=O)CCl,outcome,[9],inactive
same,outcome,[1],inactive
O=C1C(Cl)=C(Cl)C(=O)C(Cl)=C1Cl,outcome,[9],inactive
same,outcome,[8],inactive
CCC1CCC(=O)O1 (stereo unspecified),outcome,[10],inactive
CC(=O)c1cc2c(cc1C)C(C)(C)C(C)CC2(C)C (stereo unspecified),outcome,[4],inactive
same,outcome,[5],inactive
same,outcome,[7],inactive
C=C(Cl)Cl,outcome,[10],inactive
CSc1ccc(Oc2ccc(S(N)(=O)=O)cc2CN(C)C)cc1C,outcome,[14],inactive
NC(=O)c1nc(-c2cccc(-c3cc(F)ccc3OCC(F)(F)C(F)(F)F)c2)n[nH]1,outcome,[15],inactive
CC(C)(c1ccc(O)cc1)c1ccc(O)cc1,AC50,[16],7.75 µM (active) and 4.05 µM (active) and 10 µM (active)
same,outcome,[17],inactive
same,outcome,[18],inactive
same,AC50,[19],12.5 µM (active) [middle of 4 runs]
CC1(C)C(=O)N(Br)C(=O)N1Br,outcome,[20],inactive
Cc1nc(-c2ccc3c(c2)CCN(CCC2CCC(NC(=O)/C=C/c4ccc(F)cc4)CC2)CC3)no1 (stereo unspecified),AC50,[17],16.2 µM (active)
CCN(CC)CCOc1ccc(C(=C(Cl)c2ccccc2)c2ccccc2)cc1,outcome,[14],inactive
same,AC50,[15],3.9 µM (active)
same,outcome,[20],inactive
same,AC50,[19],5.01 µM (active)
CCSC(=O)N(CC(C)C)CC(C)C,outcome,[18],inactive
CCCCCCCCCC(=O)O,AC50,[18],19.7 µM (active)
O=c1c(-c2ccc(O)cc2)coc2cc(O)cc(O)c12,outcome,[19],inactive
CCCCOCCOCCOCc1cc2c(cc1CCC)OCO2,outcome,[16],inactive
N#CSCSc1nc2ccccc2s1,AC50,[16],5.12 µM (active)
same,AC50,[14],25 µM (active)
same,outcome,[17],inactive
Cc1nn(C)c(Oc2ccccc2)c1C=NOCc1ccc(C(=O)OC(C)(C)C)cc1,outcome,[20],inactive
C=CCCCCCCCCCCCC,outcome,[15],inactive
